Source: PubChem BioAssay
Hits are enriched below; roughly 8.8% of the tested compounds scored in any of these assays.
IL1B secr inh = inhibitors of inflammasome signaling (IL-1 beta secretion). THP-1 LPS/ATP IL-1B secretion, AlphaLISA, 16 h; stronger effect = lower value. activity change, % at 57.5 µM. hit rate 4.7% among 360,000. AID 743279; in the data active means activity change below about -50%; inconclusive means mostly about -30% to -49%
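Secreted IL-1B measured by AlphaLISA bead assay after 16 h compound exposure of THP-1 cells; compounds (final up to 57.5 uM) added 1 h before LPS (250 ng/mL) and ATP (1.25 mM) stimulation; lower signal means less secretion.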
KB-V1 MDR tox = KB-V1 MDR subline cytotoxicity; Potency, µM (top dose mostly 46.1 µM), most hits filed as cytotoxic; KB-V1 MDR cells viability, CellTiter-Glo, 72 h; hit rate 3.4% among 400,000; further: potency means the concentration at half of the fitted maximal effect; nearly all actives have a fitted effect of over 60% in size
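Compound-treated KB-V1 multidrug-resistant cells, 72 h, 37 degrees C; viability by CellTiter-Glo. Fitted qHTS curves give the values.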
KB-3-1 cytotox = KB-3-1 parental cell cytotoxicity; Potency, µM (top dose mostly 46.1 µM), hits mostly cytotoxic; hit rate 1.4% among 400,000; AID 1347075; KB-3-1 viability, CellTiter-Glo ATP luminescence, 72 h; further: potency means the concentration at half of the fitted maximal effect; nearly all actives have a fitted effect of over 60% in size
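Parental KB-3-1 adenocarcinoma cells in phenol-red-free DMEM with 10% FBS were pin-treated with compounds at several concentrations, incubated 72 h at 37 °C, and viability read by CellTiter-Glo luminescence; concentration-effect curves were fitted after normalization.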
HT1080NT lethal = kills 2HG-producing HT-1080-NT fibrosarcoma cells. hit rate 1.6% among 360,000. Potency, µM (top dose mostly 46.1 µM), without a hit: top-dose activity, negative = less viability, most hits filed as cytotoxic. HT-1080-NT fibrosarcoma viability, CellTiter-Glo ATP luminescence, 48 h;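 further: NT is the 2HG producing partner of a matched IDH1 knockdown line; potency means the concentration at half of the fitted maximal effect; 0% = DMSO-treated cells and -100% = media-only wells without cells; nearly all actives have a fitted effect of over 55% in size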
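Read-out is CellTiter-Glo luminescence after 10 minutes at room temperature, following 48 hours' compound treatment of HT-1080-NT cells (750 cells/well, RPMI, 5% FBS, 37 degrees C).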
HT1080 IDH1KD tx = toxicity to HT-1080 IDH1 knockdown cells (counter line); HT-1080 IDH1 knockdown viability, ATP luminescence, 48 h; Potency, µM (series often up to 46.1 µM), without a hit: at the top dose activity, negative = toxicity, most hits filed as cytotoxic; hit rate 2% among 360,000; AID 686971;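 further: potency means the concentration at half of the fitted maximal effect; 0% = DMSO wells and -100% = cell-free medium wells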
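In this qHTS, HT-1080 cells depleted of IDH1 are exposed for 48 h at 37 °C to compound titrations. Toxicity is scored from CellTiter-Glo luminescence, with DMSO as full viability and medium alone as none.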
* hit, by the source's call; i = inactive; ? = inconclusive; / = no result shown. Unless noted, the call rests on the fitted dose curve; in most records, active means well fitted curve in the direction sought with a large enough effect; inconclusive means small, poorly fitted or top-dose-only effect, or another doubt; inactive means no such curve, though single readings can be large; an effect the other way counts as inactive or inconclusive. Unless noted, on the % scale 0 is the no-effect control and ±100 the full control effect.

SMILES	IL1B secr inh	KB-V1 MDR tox	KB-3-1 cytotox	HT1080NT lethal	HT1080 IDH1KD tx
CS(=O)(=O)N(CC(=O)Nc1cc(Cl)ccc1Cl)c1ccccc1	4	16µM*	i	6%	6%
Cc1ccc(C2=NC3(CCCC3)N=C2SCC(=O)Nc2ccc3c(c2)OCCO3)cc1	-94*	i	i	1%	-2%
COc1ccc(CCN2C(=O)NC(NC(C)=O)(C(F)(F)F)C2=O)cc1OC (configuration not stated)	17	?	i	18%	19%
C=CCNc1oc(/C=C/c2ccccc2)nc1C#N	-9	18µM*	i	-2%	?
Nc1cc(C(Cl)=C(Cl)Cl)c(S(N)(=O)=O)cc1S(N)(=O)=O	36	i	i	23%	0%
COc1ccc(-c2nnc(NC(=O)Nc3ccc4ccccc4c3)s2)cc1OC	/	i	i	/	/
Cc1onc(-c2ccccc2Cl)c1C(=O)N1CCN(C/C=C/c2ccccc2)CC1	-52*	15µM*	i	9%	-26%
COCc1cc(=O)[nH]c(Nc2nc(C)c3ccccc3n2)n1	-65*	21µM*	?	?	?
CCN(CC)S(=O)(=O)c1ccc(C)c(NC(=O)/C=C/c2cccs2)c1	?	8.2µM*	i	7%	1%
CN(C)CCCNc1oc(/C=C/c2ccccc2)nc1C#N	-22	i	i	24%	7%
Nc1c(C(=O)c2ccccc2)sc2nsc(SCCN3CCCC3)c12	-104*	?	?	12µM*	23µM*
CC(=NNC(=S)N(Cc1ccccn1)Cc1ccccn1)c1cnccn1	104	13µM*	?	?	0.58µM*
O=C(N/N=C/c1ccc(-c2ccccc2[N+](=O)[O-])o1)c1cccnc1	15	i	i	-4%	0%
Cc1ccc(C(=O)OCC(=O)NCc2ccco2)cc1C	26	?	i	12%	0%
CCOc1cccc(-c2c(C(=O)N/N=C/c3ccoc3)nnn2-c2nonc2N)c1	23	i	i	1%	19%
CC(C)c1ccc(/C=C2\SC(=O)N(CC(=O)NC3C=CS(=O)(=O)C3)C2=O)cc1 (configuration not stated)	-90*	i	i	-19%	-2%
CCN(CC)S(=O)(=O)c1ccc(N2CCOCC2)c(NC(=O)C23CC4CC(CC(Cl)(C4)C2)C3)c1	4	23µM*	i	1%	-2%
COc1ccc(/C=C(/NC(=O)c2ccc([N+](=O)[O-])cc2)C(=O)NCCCN(C)C)cc1	-1	i	i	0%	0%
Cc1cc2c(cc1C)C(c1ccsc1)CC(=O)N2 (configuration not stated)	0	i	i	1%	-1%
COc1ccc(C[C@H]2CN3C(=NC[C@H]3Cc3ccccc3)N2CCNC(=O)c2ccc(C)c(Br)c2)cc1	-52*	?	?	-21%	?
COc1ccc(CN2CCN(C(c3ccc(F)cc3)c3ccc(F)cc3)CC2)c(OC)c1OC	-24	18µM*	?	?	?
Cc1ccc(C(=O)N/N=C/c2cccc(OC(=O)/C=C/c3ccco3)c2)cn1	-2	i	i	6%	-5%
CCOc1ccccc1NC(=O)CCCn1cc([N+](=O)[O-])cn1	19	i	i	1%	1%
COc1ccc(C(C)=O)cc1CSCCC(=O)O	-3	?	i	16%	3%
N#Cc1c(NC(=O)c2ccccc2)sc2c1CCC2	20	4.6µM*	16µM*	?	?
SMILES	IL1B secr inh	KB-V1 MDR tox	KB-3-1 cytotox	HT1080NT lethal	HT1080 IDH1KD tx
Cc1ccc2nc(SCC(=O)Nc3cc(C)on3)nc(=O)n2c1	15	i	i	15%	15%
O=C(COC(=O)c1ccccc1C(=O)c1ccc(Cl)c([N+](=O)[O-])c1)NC1CCCCCC1	-107*	i	?	8.9µM*	3.2µM*
O=C(NCC(c1cccs1)N1CCOCC1)C1CCN(S(=O)(=O)c2cc(Cl)ccc2Cl)CC1 (configuration not stated)	-12	9.2µM*	i	6%	4%
COCCNC(=S)N(CCc1c(C)[nH]c2ccc(F)cc12)Cc1cccs1	?	?	i	?	-4%
CCCCN(CC(=O)NCc1ccc(F)cc1)C(=O)c1ccco1	8	i	i	6%	-2%
O=C(Cn1c(=O)n(-c2ccc(Cl)cc2)c(=O)c2c3c(sc21)CCCCC3)Nc1cccc(Cl)c1	/	i	i	/	/
CCC(C)Sc1ccc(-c2nc3ccc(Cl)cn3c2NCc2ccccc2)cc1 (configuration not stated)	-7	i	i	24%	-1%
CCc1ccc(-c2nc3cc(NC(=O)c4ccc(F)cc4)ccc3o2)cc1	/	i	i	/	/
Cc1cccc(C(=O)NCC(=O)NC2CCC(C)CC2)c1 (configuration not stated)	3	i	?	2%	8%
N#Cc1cnc2nc1NCCCCCCC2	32	5.2µM*	?	11%	5%
CCOC(=O)/C=C/C(=O)Nc1nccs1	-86*	i	i	-17%	-7%
COc1ccc(OC)c(CN(CCN2CCOCC2)C(=O)Nc2cccc(Cl)c2)c1	-10	3.7µM*	i	-2%	-4%
COc1ccc([C@H]2N[C@]3(CCCN(Cc4ccc(Cl)cc4)C3=O)[C@H]3C(=O)N(Cc4ccccc4)C(=O)[C@@H]23)cc1	-22	?	i	-14%	-21%
Cc1[nH]n(-c2ccc([N+](=O)[O-])cc2)c(=O)c1C=NCCN1CCN(C(=O)c2cccc(F)c2)CC1	12	16µM*	i	18µM*	16µM*
COc1ccc(NC(=O)CN(C)CC(=O)Nc2sc3c(c2C#N)CCC3)cc1	-27	i	i	-6%	-3%
CCc1ccc(NC(=O)C2CCCN2S(=O)(=O)c2cccc3nsnc23)cc1 (configuration not stated)	/	i	?	/	/
Cc1cc(C)c2c(=O)[nH]c(=O)n(Cc3ccccc3)c2n1	13	13µM*	i	0%	-3%
O=C(CSc1nc2ccccc2c(=O)n1CCC(=O)N1CCCCC1)NCc1ccccc1	-10	2.1µM*	i	-3%	-4%
O=C(Nc1ccccn1)c1cccs1	6	i	?	11%	-10%
c1ccc(-c2nc3ccccc3o2)nc1	-3	i	i	6%	8%
CC1=CN2C(=N)/C(=C/c3ccc(C)o3)C(=O)N=C2S1	11	i	i	3%	0%
COc1ccc(-c2cc(C(=O)Nc3cc(C(F)(F)F)ccc3Cl)no2)cc1	/	i	i	/	/
Cn1c(CSc2nc3ccccc3s2)n[nH]c1=S	13	i	i	6%	8%
COc1ccc(CN(C)C(=O)c2[nH]c(C)c(C(C)=O)c2C)cc1F	61	?	i	-8%	-17%
CC(C)(C)S(=O)(=O)N1C[C@@H]2C(=CC[C@H]3C(=O)N(c4ccccc4)C(=O)[C@@H]23)[C@@H]1CCO	-2	i	i	-3%	-3%
COc1ccc(-c2nnc(SCCOc3ccccc3C)o2)cc1OC	/	i	i	/	/
